Cruzain inh noDet: cruzain (T. cruzi) inhibition without detergent | purified cruzain, Z-FR-AMC fluorescence, no detergent | 200,000 tested, 2.3% active | P25779 | Potency, µM, without a hit: max response, negative = inhibition, most hits filed as inhibitors;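 further: plate controls were enzyme without inhibitor for no effect and buffer without enzyme for full effect; nearly all actives have a fitted effect of over 40% in size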
Target sequence (P25779 123-467 limits assumed): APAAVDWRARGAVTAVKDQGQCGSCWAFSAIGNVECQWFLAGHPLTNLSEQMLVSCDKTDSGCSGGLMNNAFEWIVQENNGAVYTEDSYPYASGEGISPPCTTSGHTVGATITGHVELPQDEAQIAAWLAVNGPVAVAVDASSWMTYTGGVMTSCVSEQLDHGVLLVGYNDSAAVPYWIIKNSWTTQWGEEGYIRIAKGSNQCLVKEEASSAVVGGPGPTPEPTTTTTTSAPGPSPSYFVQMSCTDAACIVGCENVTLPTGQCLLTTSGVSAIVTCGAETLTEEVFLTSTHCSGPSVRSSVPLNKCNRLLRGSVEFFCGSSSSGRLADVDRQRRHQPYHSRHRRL
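Purified cruzain at 1.5 nM, pre-incubated 15 min with compound at room temperature in 100 mM sodium acetate pH 5.5, 5 mM DTT, 0.00005% Triton X-100. Reaction started with 2 uM Z-FR-AMC; AMC fluorescence increase over 60 s gives rate.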
Cruzain inh Det: inhibitors of Trypanosoma cruzi cruzain with detergent; 200,000 tested, 0.43% active; P25779; purified cruzain, Z-FR-AMC fluorescence, 0.01% Triton; Potency, µM, for inactives: max response, negative = inhibition, most hits filed as inhibitors;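 further: plate controls were neutral wells for no effect and buffer without enzyme for full effect; nearly all actives have a fitted effect of over 40% in size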
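Z-FR-AMC hydrolysis (2 uM substrate) by cruzain (1.5 nM) monitored kinetically at ex 360/em 450 nm after 15 min room-temperature compound exposure; 0.01% Triton X-100, pH 5.5, 5 mM DTT.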
An asterisk follows results filed as active; ? = inconclusive. Shown are actives, neighbours in structure and some others; about 2.5% of the full set was active somewhere. The call rests on the fitted dose curve; in most records, active means well fitted curve in the direction sought with a large enough effect; inconclusive means small, poorly fitted or top-dose-only effect, or another doubt; inactive means no such curve, though single readings can be large; an effect the other way counts as inactive or inconclusive. Potency means the concentration at half of the fitted maximal effect.

SMILES | Cruzain inh noDet | Cruzain inh Det
Cc1nnc(N/N=C/c2cccc(OCc3ccc(Cl)c(Cl)c3)c2)n1N | ? | 22µM*
CCOc1ccc(NC(=O)CC2C(=O)N(c3ccc(F)cc3)C(=O)N2CCc2sccc2C)cc1 (stereo unspecified) | 1% | -6%
COC(=O)c1c(NC(=O)c2ccc(C)c(S(=O)(=O)Nc3ccccc3C)c2)sc2c1CCCC2 | 7.9µM* | 1%
Cc1cc(Nc2sc(C(=O)c3ccc(F)cc3)c(N)c2C(=O)Nc2ccc(F)cc2)ccc1Cl | ? | -6%
COc1ccccc1NS(=O)(=O)c1cccc(C(=O)N/N=C/c2ccc(N3CCOCC3)cc2)c1 | ? | -7%
CCOC(=O)c1ccc(NC(=O)CC2C(=O)N(c3ccc(F)cc3)C(=O)N2Cc2cccnc2)cc1 (stereo unspecified) | 2% | -5%
Cc1ccc(-c2nnc(NCc3nc4ccccc4[nH]3)c3ccccc23)cc1S(=O)(=O)N1CCCCC1 | 13µM* | -2%
CN(C)[C@@H]1C(=O)C(C(N)=O)=C(O)[C@]2(O)C(=O)C3=C(O)c4c(O)cccc4[C@](C)(O)[C@H]3C[C@@H]12 | -3% | -9%
COC(=O)c1cccc(C23CC4(C2)[C@H](CN(Cc2ccc(-c5ccccc5)cc2)[C@@H]4c2ccccc2)C3c2ccc(Cl)nc2)c1 (stereo partly specified) | 7.9µM* | 2%
COc1ccccc1CNC(=O)c1c(O)c2cc(OC)c(OC)cc2[nH]c1=O | 3.2µM* | -6%
COc1cccc(Cc2nc3ccccc3nc2SCC(=O)N2CCCc3ccccc32)c1 | -8% | 6%
Fc1ccc(C2CC(c3ccco3)=NN2c2ccccc2)cc1 (stereo unspecified) | ? | -3%
COc1ccc(CCNc2ncnc3onc(C)c23)c(OC)c1 | 13% | -2%
CCc1cc2c(=O)c(-c3cnn(-c4ccccc4)c3)c(C)oc2cc1OCC(=O)Nc1ccc(F)c(F)c1 | 25µM* | -1%
Cc1ccc(Cn2cc(C(=O)c3ccc4c(c3)OCO4)c(=O)c3cc(C)ccc32)cc1 | ? | -3%
C=C1c2ccccc2O[C@H](C(=O)OCC)[C@@H]1C1CCCCC1 (tested in a mixture with another compound) | 9% | 4%
CCCCCCNC(=O)c1c(O)c2ccccc2[nH]c1=O | 25µM* | 0%
O=C(CN1C(=O)COc2ccccc21)NCCc1ccc(Cl)cc1 | 0% | 1%
O=c1[nH]c(=O)n(-c2ccccc2)c(O)c1/C=C1/C(c2ccccc2)=Nc2ccccc21 | -12% | -5%
Nc1nc(N2CCCCC2)nc(N(c2ccccc2)c2ccccc2)n1 | 6% | -5%
Cc1csc(NC(=O)c2cc3c(C)nn(Cc4ccccc4Cl)c3s2)n1 | 25µM* | -6%
Cc1ccc(NS(=O)(=O)c2cccc(C(=O)N/N=C/c3c(C)nn(-c4ccccc4)c3N3CCCC3)c2)c(C)c1 | 32µM* | -2%
COc1ccccc1N1CCN(C(=O)c2cnc(N3CCCCC3)c3ccccc23)CC1 | ? | -7%
O=C(CSc1nc(-c2ccccc2F)nc2nc[nH]c12)Nc1c(Cl)cc(Cl)cc1Cl | 6.3µM* | -4%
CC(C)[C@H](NC(=O)OCc1ccccc1)C(=O)OCC(=O)Nc1c(F)cccc1F | ? | 14µM*
SMILES | Cruzain inh noDet | Cruzain inh Det
CCOc1ccc(/C(C)=N/N2C(=O)C(CC(=O)Nc3ccc(OC)cc3[N+](=O)[O-])SC2=Nc2cccc(C)c2C)cc1 (stereo unspecified) | 10µM* | -1%
CCc1ccccc1NC(=O)c1cc(-c2ccc(OC)cc2)on1 | -4% | 0%
Cc1ccc(C(C)C)c(OCC(=O)N2CCC(c3nc4ccccc4o3)CC2)c1 | ? | -11%
O=C(COC(=O)c1c2c(nc3ccccc13)CCCC2)Nc1ccc2c(c1)OCO2 | 25µM* | -6%
CCN(CC)CCn1c2ccc(F)cc2c2nc(C)sc21 | -7% | 0%
C[N+](C)(C)c1ncnc2c1ncn2[C@@H]1C[C@H](O)[C@@H](CO)O1 | 11% | 6%
COc1cc(C(=O)OCc2cc(=O)n3ccsc3n2)cc(OC)c1OC | 1% | -1%
CCOc1ccc(/C=C/C(=O)c2ccc(-c3ccccc3)cc2)cc1 | -29% | -11%
Cc1ccc(CNC(=O)c2cc(-c3ccc(C)cc3)nc3n[nH]c(-c4cccc([N+](=O)[O-])c4)c23)cc1 | 12% | 3%
O=C(Oc1ccccc1)C1O[C@@H]1c1ccccc1 (stereo partly specified) | -1% | 4%
COc1cc(NC(=O)c2ccccc2)ccc1NC(=O)c1cc2ccccc2o1 | 3% | 1%
COc1ccccc1CNC(=O)C1CCN(S(=O)(=O)c2c(C)noc2/C=C/c2c(C)cc(C)cc2C)CC1 | 5% | -3%
COCCNc1oc(/C=C/c2ccc(F)cc2)nc1C#N | 20µM* | 22µM*
CC(C)OC(=O)c1c(NC(=O)C2c3ccccc3Oc3ccccc32)sc2c1CCCC2 | 6.3µM* | -7%
CCc1ccc(NC(=O)c2ccc(F)c(S(=O)(=O)NCCc3ccc(OC)c(OC)c3)c2)cc1 | ? | -3%
CC(=O)c1ccc(-c2cccc(-c3cc(=O)oc4ccc(C(C)(C)C)cc34)c2)cc1 | 28µM* | -1%
CCOc1ccccc1-n1nnc(-c2nsc(NC(=O)c3ccc(C)cc3)n2)c1C | 3% | 1%
O=C(COC(=O)C1CC(=O)N(c2ccccc2)C1)c1ccccc1 (stereo unspecified) | 0% | 2%
Cc1noc(C)c1S(=O)(=O)N1CCCC(C(=O)Nc2ccc(C(C)C)cc2)C1 (stereo unspecified) | 0% | 2%
COc1ccc(NCc2cc3cc4c(cc3n(CC(=O)Nc3cc(C)cc(C)c3)c2=O)OCO4)cc1 | ? | -5%
COc1ccc(NC(=O)Cn2c(=O)n(C(C)C)c(=O)c3oc4ccccc4c32)cc1Cl | 8% | -1%
CCN(CC)S(=O)(=O)c1ccc(/C=C/C(=O)OCC(=O)Nc2cccc3ccccc23)cc1 | -10% | -2%
CCc1ccc(NC(=O)CN(c2ccc(Cl)cc2)S(=O)(=O)c2ccsc2C(=O)OC)cc1 | -17% | -5%
CCc1cccc(C)c1NC(=O)CSc1nc(-c2ccccc2F)nc2nc[nH]c12 | ? | -4%
COc1ccc(Cl)cc1N(CC(=O)N/N=C/c1ccc(OC(C)C)cc1)S(=O)(=O)c1ccc(C)c([N+](=O)[O-])c1 | 5µM* | -2%
SMILES | Cruzain inh noDet | Cruzain inh Det
O=C(Nc1ccc(N2CCC(c3ccccc3)C2)c(C(=O)O)c1)c1ccc(Cl)cc1 (stereo unspecified) | -3% | 1%
O=C(/C(=N\Nc1ccc([N+](=O)[O-])cc1)Sc1nnnn1-c1ccccc1)c1ccccc1 | ? | -8%
COc1cc2ccccc2cc1C(=O)Nc1ccccc1N1CCN(S(C)(=O)=O)CC1 | 25µM* | -6%
CN(C)NC(=S)Nc1ccc(Cl)cc1 | 17% | 6%
CC(/C=C/C(=O)NO)=C\[C@@H](C)C(=O)c1ccc(N(C)C)cc1 | -9% | -5%
CC(=O)c1cccc(NC(=O)C2CCCN(c3nnc(-n4cccc4)s3)C2)c1 (stereo unspecified) | -1% | -6%
COc1ccc2[nH]c(=O)c(CN(C(=O)c3cccc(Cl)c3)c3ccccc3OC)cc2c1 | 7% | -13%
CCOC(=O)c1cc(-c2ccccc2)n(-c2cccc(C(=O)NC(C)(C)C)c2)c1C | -1% | 0%
CC(=O)Nc1ccc(NC(=O)c2cc3sccc3n2Cc2ccc(Cl)cc2)cc1 | ? | -1%
O=c1c(-c2cc(F)cc(F)c2)nc2cncnc2n1Cc1ccccc1Cl | 25µM* | -7%
Cc1cccc(N2CCN(C(=O)C3CCCN(S(=O)(=O)c4cccc5nsnc45)C3)CC2)c1C (stereo unspecified) | 1% | 1%
Cc1csc(NC(=O)Nc2ccc(Cl)cc2)n1 | ? | 0%

Compound activity deposited in PubChem BioAssay by National Center for Advancing Translational Sciences (NCATS).
